Hits are enriched below; roughly 31% of the tested compounds scored in any of these assays.
CYP2C9 inh: human CYP2C9 inhibition | P11712 | CYP2C9 Supersomes, luciferin-H conversion, luminescence | inhibition, % at 5 µM | 96,000 tested, 20% active | AID 777;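 active means blocking of liver enzyme CYP2C9 beyond about 50% at 5 µM, limit read from the data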
CYP2C19 inh: human CYP2C19 inhibition; CYP2C19 Supersomes, luciferin-H EGE luminescence, 30 min; inhibition, % at 5 µM; 96,000 tested, 21% active; AID 778; P33261;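 active means CYP2C19 inhibition above a set limit at 5 µM in the primary screen, cut at about 50% in these data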;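 further: plate controls were negative control wells for no effect and 2.5 mM tranylcypromine positive control for full effect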
Target sequence (P33261 whole entry, looked up): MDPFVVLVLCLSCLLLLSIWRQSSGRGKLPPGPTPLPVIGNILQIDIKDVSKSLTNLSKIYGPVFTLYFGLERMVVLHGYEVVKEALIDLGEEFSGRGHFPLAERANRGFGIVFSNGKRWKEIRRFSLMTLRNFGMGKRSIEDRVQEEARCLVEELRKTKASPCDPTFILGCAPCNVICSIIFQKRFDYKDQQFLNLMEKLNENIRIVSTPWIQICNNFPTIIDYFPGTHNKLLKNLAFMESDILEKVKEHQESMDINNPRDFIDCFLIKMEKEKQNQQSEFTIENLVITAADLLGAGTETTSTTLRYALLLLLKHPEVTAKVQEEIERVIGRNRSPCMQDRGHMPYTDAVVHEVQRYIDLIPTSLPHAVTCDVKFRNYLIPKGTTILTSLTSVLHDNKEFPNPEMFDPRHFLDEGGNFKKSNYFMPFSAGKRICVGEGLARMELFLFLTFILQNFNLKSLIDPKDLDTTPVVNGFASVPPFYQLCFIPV
CYP2C9 activ: increases human cytochrome P450 2C9 activity; recombinant CYP2C9, luciferin-H conversion, luminescence; hits give high values; factor 1 = untreated enzyme, 0 = blocked; activation factor at 5 µM; 96,000 tested, 1.4% active;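 active means activation factor of 2 or more for CYP2C9 at a 5 µM dose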;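 further: 0 = sulfaphenazole-blocked wells and 1 = vehicle-only wells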
CYP2C19 activ: cytochrome P450 2C19 (human) activation | 96,000 tested, under 10 active | P33261 | AID 1025 | recombinant CYP2C19, luciferin-H EGE luminescence; hits give high values; 0 = fully inhibited enzyme, 1 = untreated enzyme | activation factor at 5 µM;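 active means activation factor of at least 2 at 5 µM in the primary screen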;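 further: 0 = wells with 2.5 mM tranylcypromine and 1 = vehicle-only wells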
* hit, by the source's call.

`COCCCNC(=O)C(F)(F)C(F)(F)C(=O)NCCCOC` gave CYP2C9 inh -4.1, CYP2C19 inh 0.1, CYP2C9 activ 1 and CYP2C19 activ 1.
`CCCNC(=O)NC(=O)CSc1nnc(-c2ccncc2)n1CC` gave CYP2C9 inh 27.7, CYP2C19 inh 94.9*, CYP2C9 activ 0.7 and CYP2C19 activ 0.1.
For CS(=O)(=O)N(CC(=O)Nc1cccnc1)c1ccc2c(c1)OCCO2 the results were CYP2C9 inh 6.2, CYP2C19 inh 8.4, CYP2C9 activ 0.9 and CYP2C19 activ 0.9.
`CCOC(=O)c1nnn(-c2nonc2N)c1CNC(C)C` gave CYP2C9 inh 11.0, CYP2C19 inh 48.8, CYP2C9 activ 0.9 and CYP2C19 activ 0.5.
For CCCC(=O)Nc1cc(Cl)ccc1N1CCN(C(=O)CC)CC1 the results were CYP2C9 inh 84.6*, CYP2C19 inh 86.3*, CYP2C9 activ 0.2 and CYP2C19 activ 0.1.
Cc1ccc(C(=O)N2CCN(c3ccc(NC(=O)c4ccc(Br)o4)cc3)CC2)cc1 was read as CYP2C9 inh 50.2*, CYP2C19 inh 27.9, CYP2C9 activ 0.5 and CYP2C19 activ 0.7.
COc1ccccc1N1CCN(C(CNC(=O)c2ccc3c(c2)OCO3)c2cccnc2)CC1 (stereo not drawn) was read as CYP2C9 inh 39.2, CYP2C19 inh 27.4, CYP2C9 activ 0.6 and CYP2C19 activ 0.7.
Screening CC(CN1CCOCC1)OC(=O)c1ccc2c(c1)OCCO2 (stereo not drawn) returned CYP2C9 inh -0.2, CYP2C19 inh 18.4, CYP2C9 activ 1 and CYP2C19 activ 0.8.
For c1ccc(-c2nc(NCc3cccnc3)c3oc4ccccc4c3n2)cc1 the results were CYP2C9 inh 57.7*, CYP2C19 inh 35.3, CYP2C9 activ 0.4 and CYP2C19 activ 0.6.
OCC1CCCN(C(=S)NCCc2ccccc2)C1 (stereo not drawn) was read as CYP2C9 inh 11.0, CYP2C19 inh 47.5, CYP2C9 activ 0.9 and CYP2C19 activ 0.5.
Screening Cc1ccc(CNC(=O)Nc2cccs2)cc1 returned CYP2C9 inh 10.0, CYP2C19 inh 51.3*, CYP2C9 activ 0.9 and CYP2C19 activ 0.5.
Screening Cc1ccc(C(=O)c2cc3ccccc3o2)cc1 returned CYP2C9 inh 36.2, CYP2C19 inh 41.5, CYP2C9 activ 0.6 and CYP2C19 activ 0.6.
Screening COC(=O)CNC(=O)CCCCC(=O)NCC(=O)OC returned CYP2C9 inh -13.6, CYP2C19 inh -13.6, CYP2C9 activ 1.1 and CYP2C19 activ 1.1.
For CN(CCCNS(=O)(=O)c1cccc2cccnc12)Cc1ccccc1 the results were CYP2C9 inh -147.2, CYP2C19 inh 37.3, CYP2C9 activ 2.5* and CYP2C19 activ 0.6.
Screening O=C1CCCC2=C1C(c1ccncc1)Nc1ccccc1N2 (stereo not drawn) returned CYP2C9 inh 23.4, CYP2C19 inh 37.8, CYP2C9 activ 0.8 and CYP2C19 activ 0.6.
For CC(NC(=O)c1ccccc1O)c1ccccc1 (stereo not drawn) the results were CYP2C9 inh 29.7, CYP2C19 inh 57.8*, CYP2C9 activ 0.7 and CYP2C19 activ 0.4.
For Cc1cccc(NC(=S)N/C(=N/S(=O)(=O)c2ccccc2)c2ccccc2)c1 the results were CYP2C9 inh 45.7, CYP2C19 inh 14.1, CYP2C9 activ 0.5 and CYP2C19 activ 0.9.
For COc1ccc2cc(C(c3nnnn3CCc3ccccc3)N3CCCC(C)C3)c(=O)[nH]c2c1 (stereo not drawn) the results were CYP2C9 inh 25.0, CYP2C19 inh 12.5, CYP2C9 activ 0.8 and CYP2C19 activ 0.9.
For O=c1c2ccccc2nc(SCc2ccc([N+](=O)[O-])cc2)n1-c1ccccc1 the results were CYP2C9 inh 37.9, CYP2C19 inh 31.0, CYP2C9 activ 0.6 and CYP2C19 activ 0.7.
`CC(NC(=O)/C(C#N)=C/c1cn[nH]c1-c1ccccc1)c1ccccc1` (stereo not drawn) gave CYP2C9 inh 29.3, CYP2C19 inh 39.1, CYP2C9 activ 0.7 and CYP2C19 activ 0.6.
CCOc1ccc(NC(=O)CN2CCN(CC(=O)Nc3ccc(F)cc3)CC2)cc1 was read as CYP2C9 inh 2.4, CYP2C19 inh 8.1, CYP2C9 activ 1 and CYP2C19 activ 0.9.
For Cc1ccc(S(=O)(=O)Cn2nnnc2C(c2ccccn2)N2CCN(c3ccccc3)CC2)cc1 (stereo not drawn) the results were CYP2C9 inh 68.5*, CYP2C19 inh 72.4*, CYP2C9 activ 0.3 and CYP2C19 activ 0.3.
For Cc1cc(N2CCCC2)c(C)cc1C=O the results were CYP2C9 inh 61.9*, CYP2C19 inh 27.7, CYP2C9 activ 0.4 and CYP2C19 activ 0.7.
Screening CC(CN1CCOCC1)OC(=O)c1ccccc1Br (stereo not drawn) returned CYP2C9 inh -6.5, CYP2C19 inh 76.3*, CYP2C9 activ 1.1 and CYP2C19 activ 0.2.
Screening C=CCn1c(-c2cccc(OC)c2)nc2nc3ccccc3nc21 returned CYP2C9 inh 31.0, CYP2C19 inh 2.0, CYP2C9 activ 0.7 and CYP2C19 activ 1.
For O=C(NCc1ccco1)C1OCCc2ccccc21 (stereo not drawn) the results were CYP2C9 inh 28.6, CYP2C19 inh 19.2, CYP2C9 activ 0.7 and CYP2C19 activ 0.8.
`CCOC(=O)Cc1cc(=O)n2[nH]c(C)c(-c3ccc(OC)cc3)c2n1` gave CYP2C9 inh 42.4, CYP2C19 inh 9.6, CYP2C9 activ 0.6 and CYP2C19 activ 0.9.
Cc1ccccc1S(=O)(=O)Nc1nc2ccccc2nc1N1CCOCC1 was read as CYP2C9 inh 70.5*, CYP2C19 inh 4.1, CYP2C9 activ 0.3 and CYP2C19 activ 1.
`O=c1c2cc3c(cc2[nH]c(=S)n1Cc1ccco1)OCO3` gave CYP2C9 inh 11.3, CYP2C19 inh 77.6*, CYP2C9 activ 0.9 and CYP2C19 activ 0.2.
For CC1CCCN(C(=O)CSCC(=O)N=c2sc3ccccc3n2C)C1 (stereo not drawn) the results were CYP2C9 inh 20.6, CYP2C19 inh 99.1*, CYP2C9 activ 0.8 and CYP2C19 activ 0.
Screening Cc1nc2c(c(=O)n1Cc1ccccc1Cl)c1nc3ccccc3nc1n2Cc1ccco1 returned CYP2C9 inh 52.2*, CYP2C19 inh 4.4, CYP2C9 activ 0.5 and CYP2C19 activ 1.
For Cc1nn(C(C)C(=O)N2CCN(c3ccccn3)CC2)c(=O)c2cc3occc3n12 (stereo not drawn) the results were CYP2C9 inh 15.6, CYP2C19 inh 11.6, CYP2C9 activ 0.8 and CYP2C19 activ 0.9.
For CCOC(=O)C(C)On1c(-c2ccc(Cl)cc2)nc2ccc([N+](=O)[O-])cc21 (stereo not drawn) the results were CYP2C9 inh 43.6, CYP2C19 inh 18.3, CYP2C9 activ 0.6 and CYP2C19 activ 0.8.
`CC1CCc2c(nc3ncnn3c2N2CCN(c3ccccc3F)CC2)C1` (stereo not drawn) gave CYP2C9 inh 65.5*, CYP2C19 inh 38.3, CYP2C9 activ 0.3 and CYP2C19 activ 0.6.
Screening Cc1ccc(S(=O)(=O)N2CCN(C(=O)c3nn(C(C)C)c(=O)c4ccccc34)CC2)cc1C returned CYP2C9 inh 58.6*, CYP2C19 inh 38.4, CYP2C9 activ 0.4 and CYP2C19 activ 0.6.
O=C(Nc1nc(-c2ccccn2)cs1)c1ccc(Br)s1 was read as CYP2C9 inh 43.2, CYP2C19 inh -17.6, CYP2C9 activ 0.6 and CYP2C19 activ 1.2.
Cc1cc(C)n(CCOc2nonc2N)n1 was read as CYP2C9 inh -17.2, CYP2C19 inh -4.6, CYP2C9 activ 1.2 and CYP2C19 activ 1.

Bioassay records as filed in PubChem BioAssay.
